TDP1 cell noCPT – qHTS for Inhibitors of human tyrosyl-DNA phosphodiesterase 1 (TDP1): qHTS in cells in absence of CPT | DT40 Tdp1-/- hTDP1 cells, no CPT, ATP luminescence, 48 h | Potency, µM (titrated, usually from 46.2 µM), for inactives: at the top dose activity change, negative = growth inhibition, hits mostly inhibitors | actives 15% (n = 420,000) | AID 686978, 2013; also: potency is read from the fitted curve at half-maximal effect; nearly all actives have a fitted effect of over 55% in size
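Growth kinetics read by CellTiter-Glo luminescence after ≥48 hr at 37 °C. Cells: DT40 Tdp1-/- stably carrying human TDP1, 400 per well, compound exposure in the absence of CPT (DMSO vehicle).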
TDP1 inh – inhibitors of human tyrosyl-DNA phosphodiesterase TDP1 | Q9NUW8 | recombinant TDP1, AlphaScreen DNA substrate cleavage | Potency, µM (titrated, usually from 130 µM), inactives show at the highest dose activity change, negative = inhibition, usual class: inhibitors | actives 0.28% (n = 350,000); also: potency is read from the fitted curve at half-maximal effect; nearly all actives have a fitted effect of over 40% in size
Target sequence (Q9NUW8 whole entry, looked up): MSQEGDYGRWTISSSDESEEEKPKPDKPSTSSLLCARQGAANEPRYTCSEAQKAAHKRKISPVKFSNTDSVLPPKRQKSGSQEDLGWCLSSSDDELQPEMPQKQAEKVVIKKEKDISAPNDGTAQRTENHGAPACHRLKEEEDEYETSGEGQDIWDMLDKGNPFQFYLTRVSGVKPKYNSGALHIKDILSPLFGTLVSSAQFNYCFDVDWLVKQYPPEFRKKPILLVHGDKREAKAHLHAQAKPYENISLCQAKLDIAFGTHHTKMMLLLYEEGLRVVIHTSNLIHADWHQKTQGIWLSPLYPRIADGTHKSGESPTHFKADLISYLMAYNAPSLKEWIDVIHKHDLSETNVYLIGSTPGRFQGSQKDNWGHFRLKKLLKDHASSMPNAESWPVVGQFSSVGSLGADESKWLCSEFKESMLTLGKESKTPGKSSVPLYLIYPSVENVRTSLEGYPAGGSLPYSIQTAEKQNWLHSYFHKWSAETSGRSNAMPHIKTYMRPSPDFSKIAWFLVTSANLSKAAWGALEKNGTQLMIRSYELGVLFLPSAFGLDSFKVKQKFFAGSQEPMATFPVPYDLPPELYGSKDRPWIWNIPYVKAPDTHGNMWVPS
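Steps: enzyme plus compound, 15 min RT; add biotin/phosphotyrosine-FITC oligonucleotide (15 nM final), react 5 min; add donor/acceptor beads (10 ug/ml final), 10 min; read AlphaScreen. Tdp1 at 1 nM final.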
CtBP-E1A inh – CtBP/E1A binding inhibition; AID 651724; actives 0.49% (n = 340,000); AlphaScreen GST-E1A/His-CtBP binding, 1536-well; active compounds read low; activity change, % (test concentration not listed); in the data active = activity change below about -65%; inconclusive = mostly about -30% to -63%
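Protein mix (5X: 125 nM each GST-E1A, His-CtBP) was incubated with pinned compound 2 h at 37 deg C in dark, in 50 mM Tris pH 8.0 buffer with 300 mM NaCl. Glutathione donor and nickel acceptor beads followed; AlphaScreen signal read after 1 h.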
Six1-Eya2 inh – blocks human Six1 binding to Eya2; actives 0.56% (n = 360,000); Q15475+O00167; activity change, % (concentration not given with the values); AlphaScreen GST-Six1/His-Eya2 binding, biochemical; active compounds read low; in the data active = activity change below about -65%; inconclusive = mostly about -30% to -63%
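Six1/Eya2 binding was read as AlphaScreen signal after compounds were pinned into GST-Six1 plus His-tagged Eya2 (5X stock 250/500 nM) in pH 8.0 Tris/NaCl/TCEP buffer, beads added, then incubated 1 h, 37 C, dark.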
DT40 TDP1 CPT – DT40-hTDP1 cell growth loss with CPT; chicken DT40 Tdp1-/-;hTDP1 cells + 20 nM CPT, ATP luminescence, 48 h; Potency, µM (top dose mostly 46.2 µM), for inactives: top-dose activity change, negative = growth inhibition, most hits filed as inhibitors; actives 12% (n = 420,000); AID 686979; also: potency is read from the fitted curve at half-maximal effect; nearly all actives have a fitted effect of over 55% in size
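Cell growth measured by CellTiter-Glo luminescence after a minimum 48 h, 37 C compound exposure with 20 nM CPT in Tdp1-knockout DT40 cells stably expressing hTDP1, seeded 400/well; qHTS titration format.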
IL-1B inflam inh – blocks inflammasome-driven IL-1 beta release; THP-1 LPS/ATP IL-1B secretion, AlphaLISA, 16 h; active compounds read low; actives 4.7% (n = 360,000); activity change, % at 57.5 µM; in the data active = activity change below about -50%; inconclusive = mostly about -30% to -49%
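Secreted IL-1B measured by AlphaLISA bead assay after 16 h compound exposure of THP-1 cells; compounds (final up to 57.5 uM) added 1 h before LPS (250 ng/mL) and ATP (1.25 mM) stimulation; lower signal means less secretion.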
* marks the source's active call; other numbers are inactive results; u = inconclusive; x = not tested or not shown; [ ] = another dose, or the depositor's remark. Hits are enriched below; roughly 18% of the tested compounds scored in any of these assays. Unless noted, calls follow the shape of the dose curve; as a rule, active = well fitted curve in the direction sought with a large enough effect; inconclusive = small, poorly fitted or top-dose-only effect, or another doubt; inactive = no such curve, though single readings can be large; an effect the other way counts as inactive or inconclusive. % is scaled to controls: 0 for no effect and ±100 for the full control effect.

SMILES	TDP1 cell noCPT	TDP1 inh	CtBP-E1A inh	Six1-Eya2 inh	DT40 TDP1 CPT	IL-1B inflam inh
CC(=O)Nc1ccc(NC2=CC(=O)c3ccccc3C2=O)cc1	-6%	x	-6	-4	13%	19
Cc1ccc(-n2cc(CN3CCCN(C=O)CC3)c(-c3ccc(F)cc3)n2)cc1	u	5%	-6	-12	u	u
CC(=O)N1N=C(c2ccc(Cl)cc2)OC1(C)C	-3%	5%	7	6	-1%	5
COc1ccc(-n2c(C)cc(C(=O)CN3C(=O)C(=O)N(Cc4ccccc4)C3=O)c2C)cc1	u	5%	-4	-24	u	23
COc1ccc(CCN2CCCC(CN(C)Cc3cccc(OC)c3)C2)cc1 (configuration not stated)	u	x	-11	-10	u	-15
CCn1c(O)c(N=NC(=O)C2C(=O)NCC2c2ccccc2)c2ccccc21 (configuration not stated)	-23%	0%	-4	1	-16%	-4
Cc1cc(N2CCN(c3ccccn3)CC2)n2c(nc3ccccc32)c1C#N	18µM*	-6%	2	-10	u	13
CCOC(=O)C1(CC2CCCCO2)CCN(S(=O)(=O)c2ccc(C)s2)CC1 (configuration not stated)	8%	4%	2	1	-7%	19
O=C(Nc1nccs1)c1ccc(Cl)c(S(=O)(=O)N2CCCCC2)c1	-24%	7%	u	-2	10%	-12
CCOC(=O)c1c(C)n(C)c2ccc(OCC(O)CN3CCCCCC3)cc12 (configuration not stated)	u	-1%	17	-1	u	-28
COc1cc(-c2coc3c(C(=O)NCc4cccc(Cl)c4)cccc23)ccc1O	18µM*	x	-16	-19	u	-55*
OC[C@@H]1CN(Cc2ccco2)C[C@H](n2cnc3c(NC4CCCC4)ncnc32)O1	0%	x	8	-3	7%	13
COc1ccc(Nc2c3c(c(C#N)c4nc5ccccc5n24)CCC3)cc1	-12%	0%	11	0	-13%	26
N#C/C(=C\c1ccccc1[N+](=O)[O-])C(=O)NCc1ccccc1	21µM*	7%	3	3	-21%	-29
COc1cccc(Nc2c(Nc3cccc(OC)c3)c(=O)c2=O)c1	4%	x	-8	2	4%	14
COc1cc(NC(=O)CCN2CCN(Cc3ccccc3)CC2)cc(OC)c1	u	1%	-2	-2	-40%	-2
COc1ccc2[nH]c3c(=O)n(CCCCC(=O)NCCC(C)C)c(=S)[nH]c3c2c1	21µM*	6%	x	-2	15µM*	-5
COc1cc(C(=O)OCC(=O)NCC2CCCO2)cc(OC)c1OC (configuration not stated)	-2%	0%	x	5	11%	1
Cc1ccc(N(CC(C)C)S(=O)(=O)c2nnc(NC(=O)c3ccco3)s2)cc1	18µM*	1%	x	x	u	x
O=C(c1ccc(Cl)s1)N1CCN(c2nc3ccccc3s2)CC1	16µM*	4%	-26	15	u	-14
Cc1cc(C)cc(NC(=O)CN(c2cccc(C)c2C)S(=O)(=O)c2ccccc2)c1	21µM*	x	x	x	16µM*	x
Cc1cc(C)c(NC(=O)CSc2nc3c(c(=O)n2C)SC(C)C3)c(C)c1 (configuration not stated)	13µM*	-1%	0	-5	21µM*	-6
CCCCCOc1ccc(Cn2c(=O)oc3ccc(C)cc32)cc1OC	21µM*	1%	x	x	26µM*	x
COc1ccc(S(=O)(=O)N2CCOCC2)cc1NC(=O)/C=C/c1ccccc1	-19%	2%	1	-12	-22%	-52*
CCOC(=O)CCc1ccc(NC(=O)/C=C/c2ccc([N+](=O)[O-])o2)cc1	3.3µM*	x	13	-9	1.8µM*	-80*
SMILES	TDP1 cell noCPT	TDP1 inh	CtBP-E1A inh	Six1-Eya2 inh	DT40 TDP1 CPT	IL-1B inflam inh
CCOC(=O)c1c(NC(=O)CN2CCCCC2)sc2c1CCC(C=O)=C2Cl	3.5µM*	0%	1	-14	4µM*	-21
CN(C)c1ccc(CN(C(=O)c2ccc(Cl)c([N+](=O)[O-])c2)C2CCS(=O)(=O)C2)cc1 (configuration not stated)	u	x	-13	-10	u	-75*
O=C(CSc1nc(NS(=O)(=O)c2ccccc2)cc(=O)[nH]1)Nc1ccc(F)cc1	-12%	28µM*	9	u	-1%	6
Cc1noc(C)c1COc1ccc(CC(=O)NCc2ccccc2)cc1	0.52µM*	-1%	0	15	0.65µM*	125
Cc1ccc(NC(=O)CN(C)C(=O)Cn2ncc(Cl)c(Cl)c2=O)cc1	2.6µM*	3%	20	-4	3.3µM*	-105*
CCN(c1ccc(F)cc1)S(=O)(=O)c1ccc2[nH]cc(C(=O)NCCCN3CCOCC3)c(=O)c2c1	14%	-3%	-5	1	11%	26
COc1ccc(C2=NN3C(C2)c2ccccc2OC32C(=O)N(C)c3ccccc32)cc1 (configuration not stated)	21µM*	8%	-7	-11	u	-5
O=C(Nc1ccc(N2CCN(C(=O)c3ccco3)CC2)cc1)c1cccs1	-29%	7%	-11	-9	u	-52*
S=C(NCc1ccccc1)Nc1nccs1	4.6µM*	x	2	3	5.2µM*	51
C[C@H](NC(=O)OC(C)(C)C)C(=O)c1ccco1	-4%	x	x	x	-2%	x
COc1ccc(/C=C/C(=O)Nc2ccccc2C)cc1S(=O)(=O)N1CCOCC1	-26%	1%	0	-15	u	-24
CCOc1ccc(-c2nnc(SCC(=O)Nc3ccc(C)cc3C)o2)cc1	-2%	3%	x	x	-11%	x
O=S(=O)(c1ccc(SCc2cccc(Cl)c2)nc1)N1CCCC1	-19%	-15%	45	42	-22%	7
Cc1ccc(S(=O)(=O)N2CCN(C(=O)c3ccc([N+](=O)[O-])cc3)C2)cc1	-20%	3%	x	0	-11%	7
COc1ccccc1NC(=S)N1CCOCC1	-21%	-3%	0	2	-8%	1
CCC(C)(C)n1nnnc1C(c1cc2cc(C)ccc2[nH]c1=O)N1CCCC1 (configuration not stated)	-12%	8%	-2	-5	-13%	22
Cn1c(=O)[nH]c(=O)c2c1nc(Br)n2CCOc1ccccc1	16µM*	2%	-20	0	10µM*	25
CC(NC(=O)c1cc2sccc2n1Cc1ccc(F)cc1)c1ccccc1 (configuration not stated)	u	6%	x	x	u	x

Screening data deposited in PubChem BioAssay by National Center for Advancing Translational Sciences (NCATS).
